HP1b chromo inh: inhibitors of HP1-beta chromodomain binding to methylated histone tails. P83916. AlphaScreen HP1-beta / biotin-H3K9me3 peptide binding. hit rate 0.56% among 390,000. AID 540317. Potency, µM (highest dose often 114 µM), for the others: top-dose activity change, negative = inhibition, hits mostly inhibitors; note: nearly all actives have a fitted effect of over 70% in size
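Compound inhibition of the preformed complex between 50 nM HP1-beta and 50 nM biotinylated H3K9me3 peptide was read by AlphaScreen. Buffer was PBS pH 7.4 with 0.01% Tween-20. Incubations ran 30 min at room temperature, with 10 ug/mL donor/acceptor beads.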
G9a inh: G9a (human) methyltransferase inhibition. G9a H3K9 monomethylation, AlphaScreen, 2 h. AID 504332. hit rate 8.8% among 350,000. Potency, µM (series often up to 102 µM), for inactives: at the top dose activity, negative = inhibition, hits mostly inhibitors. Q96KQ7; note: % is set by controls: 0 for no effect and ±100 for the full control effect; nearly all actives have a fitted effect of over 75% in size
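Signal arises when biotinylated H3K9 peptide, once monomethylated, bridges streptavidin donor and antibody-captured acceptor beads. Enzyme at 20 nM was preincubated 15 min with test compounds; peptide 500 nM and SAM 20 uM then reacted for 2 h.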
BAZ2B inh: BAZ2B (human) inhibition | AlphaScreen BAZ2B-H3K14Ac peptide displacement | Potency, µM (titrated, usually from 114 µM), for inactives: at the top dose activity change, negative = inhibition, most hits filed as inhibitors | hit rate 4.4% among 360,000 | AID 504333; note: % is set by controls: 0 for no effect and ±100 for the full control effect; nearly all actives have a fitted effect of over 60% in size
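BAZ2B (50 nM) with biotin-H3(5-23)K14Ac peptide (50 nM) in PBS pH 7.4, 0.01% Tween-20, preformed 30 min, then compound 30 min at room temperature; top concentration 110uM. AlphaScreen streptavidin donor/nickel chelate acceptor beads (10 ug/mL final), 20 min dark, signal read.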
Sfp PPTase inh: blocks B. subtilis Sfp PPTase activity; Q9F4F7; Biochemical Sfp PPTase activity, qHTS; Potency, µM, for the others: largest response in the series, negative = inhibition, hits mostly inhibitors; hit rate 3.5% among 310,000; AID 1490;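 note: the enzyme is Sfp with the accession as filed and its product quenches rhodamine fluorescence; 0% = enzyme reaction without inhibitor and -100% = no enzyme wells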
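Buffer: 50 mM Hepes-Na pH 7.6, 10 mM MgCl2, 0.01% Nonidet P-40, 0.01% BSA. Enzyme 15 nM, pre-exposed to compound 15 min; substrates then added and fluorescence change tracked over 30 min.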
JMJD2A Tudor inh: JMJD2A Tudor domain (human) inhibition; O75164; AlphaScreen JMJD2A-Tudor / H3K4me3 peptide binding; Potency, µM (top dose mostly 114 µM), without a hit: top-dose activity change, negative = inhibition, most hits filed as inhibitors; hit rate 4.4% among 390,000; AID 504339; note: % is set by controls: 0 for no effect and ±100 for the full control effect; nearly all actives have a fitted effect of over 50% in size
* hit, by the source's call; ? = inconclusive; nt = no result shown; ! = not active in a repeat; [ ] = dose if it differs, or a comment. Most compounds without a hit are left out; they make up all but 12% or so of the library. Calls come from the whole dose curve; as a rule, active = well fitted curve in the direction sought with a large enough effect; inconclusive = small, poorly fitted or top-dose-only effect, or another doubt; inactive = no such curve, though single readings can be large; an effect the other way counts as inactive or inconclusive. Potency is the fitted concentration of half-maximal effect.

SMILES	HP1b chromo inh	G9a inh	BAZ2B inh	Sfp PPTase inh	JMJD2A Tudor inh
CC(=O)N/C(=C\c1ccc(C)o1)C(=O)NCc1ccccc1	43%	71µM*	-2%	-4%	-28%
Cc1ccc(C2C=C(c3ccc(Cl)cc3)Nc3nc(NC(=O)c4ccco4)nn32)cc1 (configuration not stated)	34%	32µM*	50µM*	nt	79µM*
O=C(Nc1sc2c(c1C(=O)NCc1cccnc1)CCCC2)c1cc(=O)c2ccccc2o1	37%	3%[59 µM]	-4%	nt	-9%
CCN1CCN(C(c2ccc(OC)cc2)c2c(O)cc(C)n(Cc3ccco3)c2=O)CC1 (configuration not stated)	10%[57 µM]	?	-17%	nt	79µM*
Cc1ccccc1C(=O)NNC(=S)NC(=O)c1cccnc1	-2%	6.3µM*	-3%	?	-27%
CCC(c1nnnn1CCc1ccccc1)N1CCN(c2ccc(OC)cc2)CC1 (configuration not stated)	-5%	11µM*	?	2%	-33%
C=CCN(C(=O)CCS(=O)(=O)c1cccc2nsnc12)c1ccccc1	3%	45µM*	-4%	-15%	-23%
CSCC[C@H](NC(=O)N1CCn2c1nc1ccccc12)C(=O)NC1CC1	21%	-33%	-22%[57.1 µM]	-14%	-12%
COc1ccc(OC)c(CNc2sc3c(c2C(=O)Nc2cc(OC)ccc2OC)CCCC3)c1	-21%	11µM*	22µM*	nt	?
O=c1cc(-c2cccc(F)c2)[nH]c2ccccc12	57%	32µM*!	2%	-2%	-14%
O=C1CCC(C(=O)N2CCN(c3cnccn3)CC2)CN1CCc1ccc(Cl)cc1 (configuration not stated)	27%	7%	-18%	6%	-28%
Cc1cc(=O)oc2c(CN(C)Cc3ccccc3)c(O)ccc12	45%	-65%[59 µM]	-6%	-11%	4%
CCCc1ccc(-c2cc(NC(=O)CSc3n[nH]c(N)n3)n(-c3ccccc3)n2)cc1	13%	2%	?	14%	-28%
COc1ccc(Cl)cc1S(=O)(=O)n1c([N+](=O)[O-])cnc1C	11%	-15%[0.501 µM]	?	71µM*	1%
Cc1cc(C(=O)OCC(=O)N2CC(C)OC(C)C2)c(C)n1-c1ccccc1 (configuration not stated)	-13%	-11%[59 µM]	?	nt	?
Cc1cccc(CS(=O)(=O)c2cn(CC(=O)N3CCOCC3)c3ccccc23)c1	50%	10µM*	-17%	50µM*	-9%
Oc1cccc2cc3cccc(O)c3c(O)c12	-8%	?	40µM*	13%	?
CCc1nn(CC(=O)Nc2c(C)cccc2C)c(=O)c2cc3sccc3n12	25%	-8%[59 µM]	2%	nt	-10%
O=C(O)c1ccccc1NS(=O)(=O)c1ccc2ccccc2c1	21%	2%[12.7 µM]	-17%	9%	-7%
Cc1onc(-c2c(F)cccc2Cl)c1C(=O)N[C@H]1C(=O)N2[C@H]1SC(C)(C)[C@H]2C(=O)O	nt	35%[21.5 µM]	nt	-16%	nt
CC1CCN(CCC(=O)Nc2ccc3c(c2)OCCO3)CC1	nt	-47%	56µM*	-13%	nt
Cc1ccc(C)c(NC(=O)C(OC(=O)c2cc[n+]([O-])cc2)c2ccccc2)c1 (configuration not stated)	32%	11%	10%	nt	-8%
O=C(COC(=O)/C=C/c1ccc(F)cc1)Nc1cccc(S(=O)(=O)N2CCCC2)c1	29%	-5%	-19%	17%	-5%
COc1cccc(/C=N/n2c(SC)nnc2-c2ccccc2)c1O	24%	8.9µM*	?	-25%	-31%
CC1=C(C(=O)NCc2ccccc2)C(c2cccs2)NC(=S)N1 (configuration not stated)	2%	5%	-2%	15%	-15%
Cc1cc(=O)[nH]c(/N=C(\N)Nc2ccc3c(c2)OCCO3)n1	-18%	22µM*	-24%	-16%	-8%
CCOc1ccc(NS(=O)(=O)c2ccc3c4c(cccc24)C(=O)N3)cc1	-1%	-48%[59 µM]	-39%	nt	?
OCCNCCSc1ccc(Cl)cc1	-27%	50µM*	56µM*	-8%	22µM*

Screening data as filed in PubChem.
